In the supplement of paper PMC7366291:
Where a name gives a salt, the structure may show the parent alone. ± gives the standard deviation or the standard deviation of the averaged measurements.

Columns and labels:
Settings in all cases: 25 µM; exposure: 24-48 hpf
[1] = test system: Danio rerio Tg(wt1b:EGFP) embryo, pronephros; test: glomerular separation, fold change vs DMSO control; higher = glomeruli further apart (abnormal)
In short: (§1)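 Dechorionated Tg(wt1b:EGFP) zebrafish embryos were incubated at 28.5°C from 24 to 48 hpf with 25 μM compound in HEPES-buffered E3 containing 0.5% DMSO and 0.003% PTU. Distances and angles between 16 manually set points on maximum projections of dorsal pronephros images were measured in Fiji, with values over 2 SD from the feature mean excluded. Each feature is a fold change relative to the mean of same-day DMSO-treated embryos.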

[2] = test system: Danio rerio Tg(wt1b:EGFP) embryo, pronephros; test: glomerular width (mean of left and right), fold change vs DMSO control; higher = wider glomerulus
In short: as §1

[3] = test system: Danio rerio Tg(wt1b:EGFP) embryo, pronephros; test: fraction of imaged embryos annotated as normal kidney; higher = less nephrotoxic; extreme values may be limits of the assay
In short: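 Dechorionated Tg(wt1b:EGFP) zebrafish embryos were incubated with 25 μM compound in 0.5% DMSO, 5 mM HEPES-buffered E3 and 0.003% PTU from 24 to 48 hpf at 28.5°C. Pronephroi were then imaged by widefield fluorescence, and the fraction of embryos per treatment assigned by hand to the normal-kidney category is given.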

[4] = test system: Danio rerio Tg(wt1b:EGFP) embryo, pronephros; test: pronephric angle neck segment to proximal convoluted tubule (mean of left and right), fold change vs DMSO control; higher = larger pronephric angle
In short: as §1

C[C@]12C[C@H](O)[C@H]3[C@@H](CCC4=CC(=O)CC[C@@]43C)[C@@H]1CC[C@@H]2C(=O)CO [Corticosterone]
glomerular separation [1]: 1.36 ± 0.4
glomerular width [2]: 1.13 ± 0.026
fraction of imaged embryos annotated as normal kidney [3]: 0.417
pronephric angle neck segment [4]: 1.01 ± 0.019

C[C@H]1c2cccc(O)c2C(=O)C2=C(O)[C@]3(O)C(=O)C(C(N)=O)=C(O)[C@@H](N(C)C)[C@@H]3[C@@H](O)[C@@H]21 [Doxycycline hydrochloride]
glomerular separation [1]: 1.09 ± 0.26
glomerular width [2]: 1.02 ± 0.055
fraction of imaged embryos annotated as normal kidney [3]: 0.833
pronephric angle neck segment [4]: 1.034 ± 0.01

CC(c1cc2ccccc2s1)N(O)C(N)=O (centres undefined) [Zileuton]
glomerular separation [1]: 1.25 ± 0.57
glomerular width [2]: 0.993 ± 0.02
fraction of imaged embryos annotated as normal kidney [3]: 0.667
pronephric angle neck segment [4]: 1.11 ± 0.072

OCCN1CCN(CC/C=C2/c3ccccc3Sc3ccc(Cl)cc32)CC1 [Zuclopenthixol dihydrochloride]
glomerular separation [1]: 1.17 ± 0.21
glomerular width [2]: 0.97247 ± 0.0005
fraction of imaged embryos annotated as normal kidney [3]: 0.833
pronephric angle neck segment [4]: 1.01 ± 0.039

CNS(=O)(=O)Cc1ccc2[nH]cc(CCN(C)C)c2c1 [Sumatriptan succinate]
glomerular separation [1]: 0.982 ± 0.29
glomerular width [2]: 1.03 ± 0.053
fraction of imaged embryos annotated as normal kidney [3]: 1
pronephric angle neck segment [4]: 1 ± 0.04

Cc1oncc1C(=O)Nc1ccc(C(F)(F)F)cc1 [Leflunomide]
glomerular separation [1]: 2.27 ± 1
glomerular width [2]: 1.19 ± 0.15
fraction of imaged embryos annotated as normal kidney [3]: 0.167
pronephric angle neck segment [4]: 1.23 ± 0.054

Cc1c(-c2ccccc2)oc2c(C(=O)OCCN3CCCCC3)cccc2c1=O [Flavoxate hydrochloride]
glomerular separation [1]: 1.17 ± 0.37
glomerular width [2]: 1.08 ± 0.037
fraction of imaged embryos annotated as normal kidney [3]: 0.75
pronephric angle neck segment [4]: 1.06 ± 0.02

O=C(OCC(O)CO)c1ccccc1Nc1ccnc2cc(Cl)ccc12 (centres undefined) [Glafenine hydrochloride]
glomerular separation [1]: 1.05 ± 0.26
glomerular width [2]: 1.02 ± 0.04
fraction of imaged embryos annotated as normal kidney [3]: 0.833
pronephric angle neck segment [4]: 1.02 ± 0.017

CCCCC(O)c1ccccc1 (centres undefined) [Fenipentol]
glomerular separation [1]: 1.17 ± 0.29
glomerular width [2]: 0.993 ± 0.03
fraction of imaged embryos annotated as normal kidney [3]: 0.833
pronephric angle neck segment [4]: 0.967 ± 0.017

CC(=O)[C@H]1CC[C@H]2[C@@H]3CCC4=CC(=O)CC[C@]4(C)[C@H]3CC[C@]12C [Progesterone]
glomerular separation [1]: 3.48 ± 3.4
glomerular width [2]: 0.873 ± 0.086
fraction of imaged embryos annotated as normal kidney [3]: 0.364
pronephric angle neck segment [4]: 1.2 ± 0.12

CCc1cc(C(N)=S)ccn1 [Ethionamide]
glomerular separation [1]: 0.955 ± 0.39
glomerular width [2]: 0.97628 ± 0.00041
fraction of imaged embryos annotated as normal kidney [3]: 0.75
pronephric angle neck segment [4]: 0.96 ± 0.039

CC[C@H](C)C(=O)O[C@H]1CCC=C2C=C[C@H](C)[C@H](CC[C@@H]3C[C@@H](O)CC(=O)O3)[C@H]21 [Mevastatin]
glomerular separation [1]: 4.87 ± 2.8
glomerular width [2]: 0.798 ± 0.046
fraction of imaged embryos annotated as normal kidney [3]: 0
pronephric angle neck segment [4]: 1.73 ± 0.056

CC(=O)[C@@]1(O)CC[C@H]2[C@@H]3C[C@H](C)C4=CC(=O)C=C[C@]4(C)[C@@]3(F)[C@@H](O)C[C@@]21C [Fluorometholone]
glomerular separation [1]: 1.11 ± 0.27
glomerular width [2]: 1.174 ± 0.0086
fraction of imaged embryos annotated as normal kidney [3]: 0.417
pronephric angle neck segment [4]: 0.997 ± 0.035

C[C@H](CCC(=O)O)[C@H]1CC[C@H]2[C@@H]3[C@@H](O)C[C@@H]4C[C@H](O)CC[C@]4(C)[C@H]3CC[C@]12C [Urosiol]
glomerular separation [1]: 1.3 ± 0.7
glomerular width [2]: 0.775 ± 0.074
fraction of imaged embryos annotated as normal kidney [3]: 0.583
pronephric angle neck segment [4]: 0.965 ± 0.032

O=C(NCCO[N+](=O)[O-])c1cccnc1 [Nicorandil]
glomerular separation [1]: 1.05 ± 0.44
glomerular width [2]: 0.989 ± 0.083
fraction of imaged embryos annotated as normal kidney [3]: 0.917
pronephric angle neck segment [4]: 0.9232 ± 0.008

C#C[C@]1(O)CC[C@H]2[C@@H]3CCC4=C(CCC(=O)C4)[C@H]3CC[C@@]21C [Norethynodrel]
glomerular separation [1]: 1.17 ± 0.41
glomerular width [2]: 0.9892 ± 0.0088
fraction of imaged embryos annotated as normal kidney [3]: 0.667
pronephric angle neck segment [4]: 0.984 ± 0.06
